NIH3T3 tox: NIH 3T3 cell cytotoxicity; Potency, µM (titrated, usually from 96.7 µM), for inactives: at the top dose activity change, negative = cytotoxicity, usual class: inhibitors; 4.3% of 94,000 active; NIH 3T3 viability, CellTiter-Glo ATP luminescence, 48-72 h; note: % is set by controls: 0 for no effect and ±100 for the full control effect; nearly all actives have a fitted effect of over 55% in size
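Mouse fibroblast NIH 3T3 cells, 400 per well, received compound via pintool and were incubated for 48 or 72 hr prior to CellTiter-Glo ATP luminescence measurement.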
FLuc inh-1: Photinus pyralis luciferase inhibition | P08659 | purified P. pyralis luciferase, luminescence, biochemical | Potency, µM (top dose mostly 115 µM), most hits filed as inhibitors | 2.5% of 76,000 active; note: % is set by controls: 0 for no effect and ±100 for the full control effect; nearly all actives have a fitted effect of over 65% in size
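Cell-free enzyme assay, 10nM P. pyralis luciferase, luciferin and ATP each at 10uM. Inhibition profiled over a 6-point titration, read as luminescence.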
NPR1 antag: human Npr1 receptor antagonism. 1.6% of 76,000 active. Potency, µM (top dose mostly 46.3 µM), for inactives: at the top dose activity change, negative = inhibition, actives largely listed as inhibitors. HEK293 hNpr1 GloSensor cGMP, ANP-stimulated luminescence. P16066; calls by dose curve; note: % is set by controls: 0 for no effect and ±100 for the full control effect; nearly all actives have a fitted effect of over 60% in size
Target sequence (P16066 whole entry, looked up): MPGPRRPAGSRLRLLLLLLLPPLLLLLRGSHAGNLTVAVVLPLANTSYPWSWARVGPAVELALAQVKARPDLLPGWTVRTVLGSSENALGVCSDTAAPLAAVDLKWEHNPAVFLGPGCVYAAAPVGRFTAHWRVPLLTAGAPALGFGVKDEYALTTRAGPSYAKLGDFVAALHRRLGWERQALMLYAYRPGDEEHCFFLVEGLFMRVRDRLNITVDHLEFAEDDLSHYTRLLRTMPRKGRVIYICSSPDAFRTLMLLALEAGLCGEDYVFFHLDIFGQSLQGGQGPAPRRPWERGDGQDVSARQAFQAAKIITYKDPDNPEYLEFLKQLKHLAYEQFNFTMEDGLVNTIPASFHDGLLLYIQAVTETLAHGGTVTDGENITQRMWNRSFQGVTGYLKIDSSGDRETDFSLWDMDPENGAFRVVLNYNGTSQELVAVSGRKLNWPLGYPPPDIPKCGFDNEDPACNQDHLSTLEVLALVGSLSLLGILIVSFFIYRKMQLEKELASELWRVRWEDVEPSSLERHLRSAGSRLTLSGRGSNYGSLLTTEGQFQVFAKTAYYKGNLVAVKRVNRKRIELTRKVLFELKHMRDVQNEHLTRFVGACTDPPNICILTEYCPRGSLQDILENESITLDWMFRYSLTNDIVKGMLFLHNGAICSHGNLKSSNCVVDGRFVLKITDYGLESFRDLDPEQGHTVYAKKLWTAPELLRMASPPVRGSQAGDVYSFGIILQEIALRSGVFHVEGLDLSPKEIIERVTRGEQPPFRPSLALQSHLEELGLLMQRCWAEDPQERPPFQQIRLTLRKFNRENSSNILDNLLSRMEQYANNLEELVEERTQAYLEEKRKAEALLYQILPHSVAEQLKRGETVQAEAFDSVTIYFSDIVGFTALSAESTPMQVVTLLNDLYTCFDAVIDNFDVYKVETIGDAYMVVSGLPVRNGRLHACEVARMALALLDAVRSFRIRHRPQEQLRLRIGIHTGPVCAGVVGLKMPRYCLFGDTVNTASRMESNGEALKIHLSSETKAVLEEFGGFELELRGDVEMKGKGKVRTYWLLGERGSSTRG
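Compound pre-incubated 30 min at room temperature on GloSensor-loaded HEK293 cells stably carrying hNpr1 and the pGS-40F cGMP biosensor. Stimulation uses hNppA at 0.1 nM final; luminescence is taken at baseline and 20 min post-agonist.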
HEK293 tox: cytotoxic compounds in HEK 293 cells | HEK 293 viability, ATP luminescence (CellTiter-Glo), 48-72 h | Potency, µM (top dose mostly 115 µM), inactives show at the highest dose activity change, negative = cytotoxicity, most hits filed as inhibitors | 6.6% of 94,000 active | AID 1345083; note: % is set by controls: 0 for no effect and ±100 for the full control effect; nearly all actives have a fitted effect of over 60% in size
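Read-out: CellTiter-Glo ATP luminescence. Cells: HEK 293, 250 cells/well. Exposure: 48 or 72 hr, 37 degree Celsius.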
FLuc SDR no ATP: stabilizes firefly luciferase without ATP; AID 1963318; Potency, µM (highest dose often 32.7 µM), without a hit: top-dose activation (signal gain), usual class: activators; shares compounds with FLuc inh-1; 7.8% of 1,300 active; Purified FLuc-C-HiBiT, Nano-Glo HiBiT luminescence, no ATP; note: nearly all actives have a fitted effect of over 55% in size
FLuc SDR ATP: stabilizes firefly luciferase with ATP present; shares compounds with FLuc inh-1; 8.7% of 1,300 active; purified FLuc-C-HiBiT + ATP, HiBiT complementation luminescence; Potency, µM (doses to about 32.7 µM), for inactives: top-dose activation (gain of signal), usual class: activators;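 note: signal reports ligand binding via conformational change of the enzyme rather than luciferase catalysis; % of control where 0% means no effect; nearly all actives have a fitted effect of over 55% in size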
FLuc inh-2: inhibitors of firefly luciferase enzymatic activity; 42% of 1,300 active; purified FLuc-C-HiBiT enzyme, luciferin luminescence; shares compounds with FLuc inh-1; Potency, µM (doses to about 32.7 µM), for the others: top-dose activity change, negative = inhibition, most hits filed as inhibitors; AID 1963320; note: % is set by controls: 0 for no effect and ±100 for the full control effect; nearly all actives have a fitted effect of over 70% in size
* marks the source's active call; other numbers are inactive results; i = inactive; ? = inconclusive; . = no result shown; [ ] = another dose, or the depositor's remark. Most compounds without a hit are left out; they make up all but 11% or so of the library. Unless noted, calls come from the whole dose curve; as a rule, active = well fitted curve in the direction sought with a large enough effect; inconclusive = small, poorly fitted or top-dose-only effect, or another doubt; inactive = no such curve, though single readings can be large; an effect the other way counts as inactive or inconclusive. Potency is the fitted concentration of half-maximal effect.

SMILES | NIH3T3 tox | FLuc inh-1 | NPR1 antag | HEK293 tox | FLuc SDR no ATP | FLuc SDR ATP | FLuc inh-2
CCCNC(=O)N1CCCC1C(=O)Nc1ccccc1-c1ccc(OC)cc1 (stereo not drawn) | -24% | i | -5% | -5% | . | . | .
Cc1ccc(-n2ncc3c(N(C)C)ncnc32)cc1Cl | . | . | . | . | ? | ? | 2.2µM*
Cc1ccc(-c2nnc(SCc3ccccc3C#N)o2)cc1 | . | . | . | . | 17% | ? | 2.2µM*
COC(=O)CNC(=O)C1CCCN(c2nccc(Nc3ccccc3OC)n2)C1 (stereo not drawn) | -24% | . | . | -9% | . | . | .
COc1cccc(-c2cccc(CCOc3cnc4c(ccn4CC(=O)O)c3)c2)c1 | ? | i | 3%[70.6 µM] | ? | . | . | .
COCCOC1CCNCC1 | -1% | i | 3% | 15% | . | . | .
CC(C)c1ccc(CN2CC(Oc3ccccc3C(=O)NC3CC3)C2)cc1 | ? | i | -4% | ? | . | . | .
O=C(C1CCCN(c2nc3ncccc3o2)C1)N1CCN(Cc2ccccc2)CC1 (stereo not drawn) | -4% | i | 2% | ? | . | . | .
CCC(=O)N1CCOc2ccc(CN3CCc4ccccc4C3)cc2C1 | -24% | i | 2% | ? | . | . | .
Cc1ccc(-c2cc3c(=O)n(CCNC(=O)Cc4ccsc4)ccn3n2)c(C)c1 | ? | 8.9µM* | 0% | ? | ? | ? | 6.2µM*
CN1CCN(c2ccc(-c3cccc(NC(=O)C4CCCCC4)c3)nn2)CC1 | ? | 14µM* | -11% | ? | 27% | 18% | 8.8µM*
c1ccc(-c2cnc(Nc3ccc4c(c3)OCCO4)c3c2CCO3)cc1 | ? | 2.8µM* | ? | ? | 13%[49.3 µM] | 11%[49.3 µM] | 16µM*
CC(C)c1cnc(N2CCC(COc3ccc4c(cnn4CCC(=O)O)c3)CC2)nc1 | ? | 14µM* | 1%[70.6 µM] | ? | 15%[49.3 µM] | 9%[49.3 µM] | ?
Cc1ccc(CNC(=O)N2CCCC(c3noc(COc4ccccc4)n3)C2)cc1 (stereo not drawn) | ? | i | -9% | ? | . | . | .
CCOc1ccc(Nc2nc(-c3ccccc3)no2)cc1 | 18µM* | 0.79µM* | 10µM* | -73% | 16% | 17% | 5µM*
Cc1cc(NC(=O)N2CCCC(Cn3c(C)nc4cccnc43)C2)ccc1Br (stereo not drawn) | ? | i | -22% | 32µM* | . | . | .
Cc1cc(C)cc(-c2ccc(CN3CCCC(NC(=O)C4CC4)C3)cc2)c1 (stereo not drawn) | -15% | . | . | -18% | . | . | .
Cc1nc(C)c(C(=O)N2CC[C@H](N3CCN(C)CC3)[C@H](CCC(=O)O)C2)o1 | -2% | ? | 2% | -44% | . | . | .
Cc1ccc(-c2cccc(COc3cnc4c(ccn4CC(=O)O)c3)c2)cc1 | -22%[138 µM] | 7.9µM* | 3%[70.6 µM] | ? | 13%[49.3 µM] | 12%[49.3 µM] | ?
O=C(NCCc1ccccc1)C1CCN(C(=O)c2ncn3c2COC(c2ccccc2)C3)CC1 (stereo not drawn) | i | 3.2µM* | 0% | 0% | 11% | ? | 2.5µM*
CC(c1ccc(-c2cc(N3CCN(C)CC3)nc(N)n2)cc1)N1CCOCC1 (stereo not drawn) | -19% | i | 1% | ? | . | . | .
Cc1ccc(-n2nc(C)c([C@@H]3C=C[C@@H](NC(=O)Nc4ccc(Cl)cc4)C3)c2C)cc1Cl | 28µM* | 10µM* | ? | 16µM* | 15% | 16% | ?
CCCCOc1nc(N)c2[nH]c(=O)n(CCCN(CCCN3CCOCC3)Cc3cccc(CC(=O)OC)c3)c2n1 | . | . | . | . | 12% | 7% | 4%
CCNC(=O)N[C@@H]1C=C[C@@H](c2c(C)nn(-c3ccc(C(C)C)cc3)c2C)C1 | 28µM* | 0.5µM* | 7.1µM* | 20µM* | ? | ? | 2.9µM*
COc1ccc(-c2noc(Nc3ccccc3)n2)cc1 | -26% | 1.1µM* | 10µM* | ? | 30% | ? | 2.2µM*
SMILES | NIH3T3 tox | FLuc inh-1 | NPR1 antag | HEK293 tox | FLuc SDR no ATP | FLuc SDR ATP | FLuc inh-2
C[S+](=O)([O-])N1Cc2ccccc2CC2(CCCCN2CC2CCCC2)C1 (stereo not drawn) | ? | . | . | -15% | . | . | .
O=C(NCCCN1CCCC1=O)c1csc(N2CCN(c3ccc(F)cc3)CC2)n1 | -24% | i | -17% | ? | . | . | .
O=C(Nc1ccc2c(c1)OCO2)c1cccc2c1CCN2C(=O)Nc1ccc(F)cc1 | -28% | 0.71µM* | 7.1µM* | ? | 13% | 0.25µM* | 0.2µM*
CCOc1cc(=O)n2c(c1C(=O)NCc1ccc3c(c1)OCO3)CCCC2 | 3% | i | 1% | -1% | . | . | .
Cc1cncc(C(=O)N2CCOc3c(O)cc(-c4nc5ccccc5s4)cc3C2)c1 | ? | ? | -6% | 40µM* | 12% | 8% | -11%
O=C(N[C@@H]1CN(C(=O)Nc2ccc(OC(F)(F)F)cc2)CCC[C@H]1O)c1ccc(OCCN2CCOCC2)cc1 | ? | ? | -2% | ? | . | . | .
COc1ccc(-c2ccc(C(=O)Nc3cccc(C(F)(F)F)c3)cc2)nn1 | -15% | . | . | ? | . | . | .
O=C(Cc1ccccc1)N1CC(Oc2ccc(-c3nc(-c4ccccc4)no3)cc2)C1 | -5% | ? | ? | ? | . | . | .
O=C(NCc1ccncc1)c1nc2c(o1)CCN(Cc1ccccc1)CC2 | -26%[138 µM] | i | -24%[70.6 µM] | ? | . | . | .
COc1cccc(CN2CCOC3CCN(Cc4ccccc4Cl)CC3C2=O)c1 (stereo not drawn) | -29%[138 µM] | i | 5%[70.6 µM] | ? | . | . | .
O=C1Nc2ccccc2C12CN([S+](=O)([O-])c1cccc(C(F)(F)F)c1)C2 | ? | . | . | -22% | . | . | .
CCN1c2cc(C(=O)Nc3ccc(Cl)c(F)c3)ccc2C(=O)N2CCCCCC21 (stereo not drawn) | ? | i | 0% | ? | . | . | .
CN1c2cc(C(=O)Nc3ccc4c(c3)OCCO4)ccc2C(=O)N2CCCC21 (stereo not drawn) | ? | 14µM* | -12% | -27% | 28% | ? | 7.9µM*
CC(=O)NC[C@H]1CCN(Cc2cccc(Cl)c2F)C[C@H]1N(C)C | -3% | i | 4% | -26% | . | . | .
CCCc1ccc2oc(C(=O)NCCc3nncn3CC)c(C)c2c1 | ? | 3.5µM* | -16% | ? | 13% | 15% | ?
O=C(Nc1cccc(Cl)c1)c1cc(-c2ccc3c(c2)OCCO3)on1 | . | . | . | . | ? | ? | 0.62µM*
CCOCCCNC(=O)N1CCC(c2noc(-c3ccncc3)n2)C1 (stereo not drawn) | -9% | i | 5% | 3% | . | . | .

High-throughput results deposited in PubChem by National Center for Advancing Translational Sciences (NCATS).
